# Reference: PubChem BioAssay (NCATS)
# “And” between values parts separate entries of the source, which are not always exact repeats. Equal entries are not always repeated. Records with an inconclusive call do not appear. Where a call stands in place of a potency, no number is given. Unmarked numbers belong to inactive results. The source made the active and inactive calls. The call rests on the fitted dose curve; in most records, active means well fitted curve in the direction sought with a large enough effect; inconclusive means small, poorly fitted or top-dose-only effect, or another doubt; inactive means no such curve, though single readings can be large; an effect the other way counts as inactive or inconclusive.
# Assays:
# [1] = qHTS of pediatric cancer cell lines to identify multiple opportunities for drug repurposing: Primary screen for LAN-5 cells (AID 1347100); further: potency means the concentration at half of the fitted maximal effect
# Outline: (§1)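 Viability after 48 h compound treatment at 37C, 500-1,000 cells/well, read as ATP luminescence with CellTiter-Glo. Primary screens used 11-point (MIPE, 0.78 nM-46 µM) or 8-point (NPC, 0.59 nM-46 µM) final concentrations; follow-up screens used 11-point dilutions.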
# [2] = qHTS of pediatric cancer cell lines to identify multiple opportunities for drug repurposing: Primary screen for Rh18 cells (AID 1347102); further: nearly all actives have a fitted effect of over 65% in size; further: potency means the concentration at half of the fitted maximal effect
# Outline: as §1
# [3] = qHTS of pediatric cancer cell lines to identify multiple opportunities for drug repurposing: Primary screen for OHS-50 cells (AID 1347103); further: nearly all actives have a fitted effect of over 40% in size; further: potency means the concentration at half of the fitted maximal effect
# Outline: (§2)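 Cells (500-1,000/well) rested 5 h, then received compounds for 48 h; metabolically active cells were measured by CellTiter-Glo luminescence. Final concentrations spanned up to 46 µM (MIPE, 11-point) or 0.59 nM-46 µM (NPC, 8-point) in primary screens, 11-point in follow-ups.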
# [4] = qHTS of pediatric cancer cell lines to identify multiple opportunities for drug repurposing: Primary screen for RD cells (AID 1347104); further: nearly all actives have a fitted effect of over 55% in size; further: potency means the concentration at half of the fitted maximal effect
# Outline: (§3)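 Cells plated at 500-1,000/well in growth medium, compounds added after 5 h. MIPE tested at 11 points (from 0.78 nM), NPC at 8 points (from 0.59 nM). CellTiter-Glo luminescence after 48 h; concentration-response curves from primary screen.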
# [5] = qHTS of pediatric cancer cell lines to identify multiple opportunities for drug repurposing: Primary screen for MG 63 (6-TG R) cells (AID 1347105); further: nearly all actives have a fitted effect of over 50% in size; further: potency means the concentration at half of the fitted maximal effect
# Outline: as §3
# [6] = qHTS of pediatric cancer cell lines to identify multiple opportunities for drug repurposing: Primary screen for control Hh wild type fibroblast cells (AID 1347106);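 further: series mostly up to about 46 µM; a drop in luminescence marks cytotoxicity and a rise apparent proliferation; nearly all actives have a fitted effect of over 55% in size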
# Outline: as §1
# [7] = qHTS of pediatric cancer cell lines to identify multiple opportunities for drug repurposing: Primary screen for Rh30 cells (AID 1347107); further: series mostly up to about 46 µM; nearly all actives have a fitted effect of over 75% in size
# Outline: as §1
# [8] = qHTS of pediatric cancer cell lines to identify multiple opportunities for drug repurposing: Primary screen for Rh41 cells (AID 1347108); further: nearly all actives have a fitted effect of over 70% in size; further: potency means the concentration at half of the fitted maximal effect
# Outline: as §3
# [9] = qHTS of pediatric cancer cell lines to identify multiple opportunities for drug repurposing: Primary screen for BT-12 cells (AID 1347101); further: nearly all actives have a fitted effect of over 25% in size; further: potency means the concentration at half of the fitted maximal effect
# Outline: as §2
# [10] = qHTS of pediatric cancer cell lines to identify multiple opportunities for drug repurposing: Confirmatory screen for NB1643 cells (AID 1347109); further: nearly all actives have a fitted effect of over 45% in size; further: potency means the concentration at half of the fitted maximal effect
# Outline: as §1
# [11] = qHTS of pediatric cancer cell lines to identify multiple opportunities for drug repurposing: Confirmatory screen for A673 cells (AID 1347110); further: nearly all actives have a fitted effect of over 65% in size; further: potency means the concentration at half of the fitted maximal effect
# Outline: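 A673 cells at 500-1,000 cells/well were dosed 5 h after plating, in dilution series up to 46 uM final; primary runs used 8 or 11 points and confirmatory runs used 11 points. Viability was read by CellTiter-Glo luminescence after 48 h, against DMSO and 2.3 uM bortezomib controls.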
# [12] = qHTS of pediatric cancer cell lines to identify multiple opportunities for drug repurposing: Confirmatory screen for BT-12 cells (AID 1347112); further: nearly all actives have a fitted effect of over 55% in size; further: potency means the concentration at half of the fitted maximal effect
# Outline: as §1
# [13] = qHTS of pediatric cancer cell lines to identify multiple opportunities for drug repurposing: Confirmatory screen for DAOY cells (AID 1347114); further: nearly all actives have a fitted effect of over 65% in size; further: potency means the concentration at half of the fitted maximal effect
# Outline: (§4)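 Viability measured as metabolically active cells via CellTiter-Glo luminescence following 48 hours of compound exposure, 11-point dilutions in confirmatory testing. 500-1,000 cells/well plated 5 hours before dosing; controls were DMSO and 2.3 µM bortezomib.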
# [14] = qHTS of pediatric cancer cell lines to identify multiple opportunities for drug repurposing: Confirmatory screen for NB-EBc1 cells (AID 1347115); further: nearly all actives have a fitted effect of over 45% in size; further: potency means the concentration at half of the fitted maximal effect
# Outline: as §1
# [15] = qHTS of pediatric cancer cell lines to identify multiple opportunities for drug repurposing: Confirmatory screen for BT-37 cells (AID 1347117); further: nearly all actives have a fitted effect of over 55% in size; further: potency means the concentration at half of the fitted maximal effect
# Outline: as §1
# [16] = qHTS of pediatric cancer cell lines to identify multiple opportunities for drug repurposing: Confirmatory screen for Rh41 cells (AID 1347123);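 further: 48 h compound exposure; nearly all actives have a fitted effect of over 60% in size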; further: potency means the concentration at half of the fitted maximal effect
# Outline: as §1
# [17] = qHTS of pediatric cancer cell lines to identify multiple opportunities for drug repurposing: Confirmatory screen for SJ-GBM2 cells (AID 1347116); further: nearly all actives have a fitted effect of over 60% in size; further: potency means the concentration at half of the fitted maximal effect
# Outline: as §4
# [18] = qHTS of pediatric cancer cell lines to identify multiple opportunities for drug repurposing: Confirmatory screen for U-2 OS cells (AID 1347122); further: nearly all actives have a fitted effect of over 65% in size; further: potency means the concentration at half of the fitted maximal effect
# Outline: as §1
# [19] = qHTS of pediatric cancer cell lines to identify multiple opportunities for drug repurposing: Confirmatory screen for SK-N-MC cells (AID 1347111);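 further: potency means the concentration at half of the fitted maximal effect; cells exposed to compound for 48 h before the readout; nearly all actives have a fitted effect of over 70% in size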
# Outline: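 SK-N-MC cells at 500-1,000 cells/well in growth media were pre-incubated 5 h, then exposed to compounds at 11-point dilutions for 48 h at 37 degrees C, 5% CO2. Viability was read as CellTiter-Glo luminescence.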
# [20] = qHTS of pediatric cancer cell lines to identify multiple opportunities for drug repurposing: Confirmatory screen for TC32 cells (AID 1347118)
# Outline: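 qHTS, TC32, 48 h drug treatment, CellTiter-Glo luminescence as a proxy for metabolically active cells; primary top concentration 46 µM (MIPE 11-pt, NPC 8-pt); confirmatory 11-pt.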
smiles,measurement,setting,value
Nc1cc(C(Cl)=C(Cl)Cl)c(S(N)(=O)=O)cc1S(N)(=O)=O,Potency,[1],inactive
same,Potency,[2],inactive
same,Potency,[3],inactive
same,Potency,[4],inactive
same,Potency,[5],inactive
same,Potency,[6],inactive
same,Potency,[7],inactive
same,Potency,[8],inactive
CCOC(=O)c1c(C)n(C)c2ccc(O)cc12,Potency,[1],inactive
same,Potency,[9],inactive
same,Potency,[2],inactive
same,Potency,[3],inactive
same,Potency,[4],inactive
same,Potency,[5],inactive
same,Potency,[7],inactive
same,Potency,[8],inactive
C=C(c1ccc(C(=O)O)cc1)c1cc2c(cc1C)C(C)(C)CCC2(C)C,Potency,[1],inactive
same,Potency,[9],inactive
same,Potency,[2],inactive
same,Potency,[3],3.89 µM (active)
same,Potency,[4],inactive
same,Potency,[5],inactive
same,Potency,[7],inactive
same,Potency,[8],inactive
same,Potency,[10],inactive
same,Potency,[11],inactive
same,Potency,[12],inactive
same,Potency,[13],inactive
same,Potency,[14],inactive
same,Potency,[15],inactive
same,Potency,[16],inactive
COC(=O)N[C@H](C(=O)N[C@@H](Cc1ccccc1)[C@@H](O)CN(Cc1ccc(-c2ccccn2)cc1)NC(=O)[C@@H](NC(=O)OC)C(C)(C)C)C(C)(C)C,Potency,[1],inactive
same,Potency,[9],inactive
same,Potency,[2],inactive
same,Potency,[3],inactive
same,Potency,[4],inactive
same,Potency,[5],inactive
same,Potency,[7],inactive
same,Potency,[8],inactive
CN(C)[C@@H](CCOc1cccc2ccccc12)c1ccccc1,Potency,[1],inactive
same,Potency,[2],inactive
same,Potency,[3],15.5 µM (active) and 21.7 µM (active)
same,Potency,[4],33.2 µM (active)
same,Potency,[5],inactive
same,Potency,[6],inactive
same,Potency,[7],inactive
same,Potency,[8],inactive
COc1cc2c(cc1OC)C1CC(=O)C(CC(C)C)CN1CC2 (centres undefined),Potency,[1],inactive
same,Potency,[9],inactive
same,Potency,[2],inactive
same,Potency,[3],inactive
same,Potency,[4],inactive
same,Potency,[5],inactive
same,Potency,[7],inactive
same,Potency,[8],inactive
C[C@@H](c1ncncc1F)[C@](O)(Cn1cncn1)c1ccc(F)cc1F,Potency,[1],inactive
same,Potency,[9],inactive
same,Potency,[2],inactive
same,Potency,[4],inactive
same,Potency,[6],inactive
same,Potency,[7],inactive
Nc1ncn([C@H]2C[C@H](O)[C@@H](CO)O2)c(=O)n1,Potency,[1],inactive
same,Potency,[9],inactive
same,Potency,[2],inactive
same,Potency,[3],inactive
same,Potency,[5],inactive
same,Potency,[6],inactive
same,Potency,[7],inactive
same,Potency,[8],inactive
same,Potency,[10],inactive
same,Potency,[11],inactive
same,Potency,[12],inactive
same,Potency,[13],inactive
same,Potency,[14],inactive
same,Potency,[17],inactive
same,Potency,[18],inactive
same,Potency,[16],inactive
CCCCCCCCOc1ccccc1C(=O)Nc1ccc(C(=O)OCC[N+](C)(CC)CC)cc1,Potency,[1],inactive
same,Potency,[9],17.4 µM (active)
same,Potency,[3],inactive
same,Potency,[5],inactive
same,Potency,[6],inactive
same,Potency,[8],inactive
CCN(CC)CCOc1ccc(Nc2ncc3cc(-c4c(Cl)cccc4Cl)c(=O)n(C)c3n2)cc1,Potency,[1],1.05 µM (active)
same,Potency,[9],19.3 µM (active)
same,Potency,[2],372 nM (active)
same,Potency,[3],0.122 µM (active)
same,Potency,[4],0.743 µM (active)
same,Potency,[5],187 nM (active)
same,Potency,[8],1.87 µM (active)
same,Potency,[10],9.27 µM (active)
same,Potency,[11],0.185 µM (active)
same,Potency,[19],293 nM (active)
same,Potency,[12],11.7 µM (active)
same,Potency,[13],1.65 µM (active)
same,Potency,[14],18.5 µM (active)
same,Potency,[17],2.33 µM (active)
same,Potency,[15],4.65 µM (active)
same,Potency,[20],2.61 µM (active)
same,Potency,[18],657 nM (active)
same,Potency,[16],9.27 µM (active)
COC(=O)C1=C(C)NC(C)=C(C(=O)OCCCN2CCC(c3ccccc3)(c3ccccc3)CC2)C1c1cccc([N+](=O)[O-])c1 (centres undefined),Potency,[1],inactive
same,Potency,[9],inactive
same,Potency,[2],inactive
same,Potency,[4],inactive
same,Potency,[6],inactive
same,Potency,[7],inactive
same,Potency,[8],inactive
CS(=O)(=O)OCCCCOS(C)(=O)=O,Potency,[1],inactive
same,Potency,[9],inactive
same,Potency,[2],inactive
same,Potency,[3],inactive
same,Potency,[4],inactive
same,Potency,[5],inactive
same,Potency,[7],inactive
same,Potency,[8],inactive
same,Potency,[10],inactive
same,Potency,[11],16.5 µM (active)
same,Potency,[12],inactive
same,Potency,[13],inactive
same,Potency,[14],inactive
same,Potency,[18],inactive
same,Potency,[16],inactive
CCOC(=O)C1=C(O)C(=O)N(Cc2ccccc2)C1,Potency,[1],inactive
same,Potency,[9],inactive
same,Potency,[2],inactive
same,Potency,[3],inactive
same,Potency,[4],inactive
same,Potency,[5],inactive
same,Potency,[7],inactive
same,Potency,[8],inactive
C[Se]CCC(N)C(=O)O (centres undefined),Potency,[1],inactive
same,Potency,[9],inactive
same,Potency,[2],inactive
same,Potency,[3],inactive
same,Potency,[4],inactive
same,Potency,[5],inactive
same,Potency,[8],inactive
CC(C)[N+]1(C)[C@@H]2CC[C@H]1CC(OC(=O)C(CO)c1ccccc1)C2 (some centres undefined),Potency,[1],inactive
same,Potency,[9],inactive
same,Potency,[4],29.6 µM (active)
same,Potency,[5],inactive
same,Potency,[6],inactive
S=c1nc[nH]c2nc[nH]c12,Potency,[1],1.5 µM (active) and 2.96 µM (active)
same,Potency,[9],15.5 µM (active) and 24.3 µM (active)
same,Potency,[2],inactive
same,Potency,[3],2.19 µM (active) and 3.06 µM (active)
same,Potency,[4],inactive
same,Potency,[5],inactive
same,Potency,[6],inactive
same,Potency,[8],inactive
O=c1c(O)c(-c2ccc(O)cc2O)oc2cc(O)cc(O)c12,Potency,[1],inactive
same,Potency,[2],inactive
same,Potency,[3],inactive
same,Potency,[4],inactive
same,Potency,[5],inactive
same,Potency,[6],inactive
same,Potency,[7],inactive
CN(C)CCCC1(c2ccc(F)cc2)OCc2cc(C#N)ccc21 (centres undefined),Potency,[1],inactive
same,Potency,[9],inactive
same,Potency,[2],inactive
same,Potency,[3],inactive
same,Potency,[4],29.6 µM (active)
same,Potency,[5],inactive
same,Potency,[7],inactive
CC(=O)NC[C@H]1CN(c2ccc(N3CCOCC3)c(F)c2)C(=O)O1,Potency,[1],inactive
same,Potency,[9],inactive
same,Potency,[2],inactive
same,Potency,[3],inactive
same,Potency,[4],inactive
same,Potency,[5],inactive
same,Potency,[7],inactive
same,Potency,[8],inactive
O=C(O)c1cn(-c2ccc(F)cc2)c2cc(N3CCNCC3)c(F)cc2c1=O,Potency,[1],inactive
same,Potency,[2],inactive
same,Potency,[3],inactive
same,Potency,[4],inactive
same,Potency,[5],inactive
same,Potency,[6],inactive
same,Potency,[7],inactive
same,Potency,[8],inactive
Nc1ccc(S(N)(=O)=O)cc1,Potency,[1],inactive
same,Potency,[9],inactive
same,Potency,[2],inactive
same,Potency,[3],inactive
same,Potency,[4],inactive
same,Potency,[5],inactive
same,Potency,[7],inactive
same,Potency,[8],inactive
